Reference: ChEMBL document CHEMBL4888484, “Replenishing the malaria drug discovery pipeline: Screening and hit evaluation of the MMV Hit Generation Library 1 (HGL1) against asexual blood stage Plasmodium falciparum ,using a nano luciferase reporter read-out” (2022)
Among all 150,000 compounds or so, about 540 (0.36%) showed an effect of 50% or more. The list comes from a sample in which strong results are over-represented; it also holds similar structures and randomly drawn compounds.

Test system: Plasmodium falciparum
Experiment: Primary screen in NF54 nanoGlo assay, in single point, at 2uM, 72h; a lower Z score goes with more inhibition
Type: functional, Erythrocyte
Conditions: timepoint 72 hour

Compound	% Inhibition	Z score
Cn1c(-c2ccc(Br)cc2)c[n+](CC(=O)c2ccc(Br)cc2)c1N	41%	0.35
C[C@H](NC(=O)C1=NN(C)C(=O)CC1)c1ccc2c(c1)OCCO2	-13%	1.49
CNc1ncc(C(=O)N2CCC[C@H](C(=O)c3cc(C)c(OC)c(C)c3)C2)cn1	4%	-0.72
Cc1ccncc1CN(C)C(=O)[C@]1(O)CCc2cc(Br)ccc2C1	-5%	1.08
O=C(N[C@@H]1CN(Cc2ccccn2)CCC[C@H]1O)c1ccc(OCc2ccccc2)cc1	59%	-6.9
Clc1cccc(OC2CN(C[C@@H]3CCCN4CCCC[C@H]34)C2)c1	3%	-0.42
COc1ccc(CNC/C=C/c2ccccc2)cc1	-20%	2.3
NC(=O)c1n[nH]c2ccc(NC(=O)c3nn(-c4ccccc4)c(=O)c4ccccc34)cc12	-3%	0.31
CC(=O)Nc1ccc(-c2cn(C)c[n+]2C)cc1	-42%	4.97
CN(C)C1(CNc2ncc(F)cn2)CCCC1	-3%	0.48
O=C(NCCN1CCC(CO)CC1)N1CC(Oc2ccccc2F)C1	-17%	1.55
CNC(=O)[C@@H]1C[C@H](NCc2cc(OC)c(OC)c(OC)c2)CN1CC(c1ccccc1)c1ccccc1	54%	-11.4
COc1ccccc1-n1nc(C)c(Cc2ccccc2)c1O	31%	-3.49
O=C(Nc1ccccc1F)C1CCN(c2cc(C3CC3)ncn2)CC1	-16%	3.11
COc1ccc(Br)c(S(=O)(=O)NCC2(C)CCC2)c1	1%	-0.23
O=c1nc2n(nc1-c1ccccc1)C1(CCC1)Nc1ccccc1-2	54%	-13.48
CCCN(C(=O)Nc1cc(Cl)ccc1OC)c1nc(-c2ccc(C3CCCCC3)cc2)cs1	-14%	2.04
CO[C@@H](C)C(=O)N(Cc1ncc[nH]1)c1cncc(Br)c1	2%	-0.29
COc1cccc(-c2nc(C)c(C(=O)Nc3nc(C(C)C)n[nH]3)s2)c1	68%	-7.28
CC1=C(C(=O)N2C[C@H]3CC=CC[C@H]3C2)C(C)NC(=O)N1 (some centres undefined)	-13%	2.39
Cc1ccccc1N1C(=O)CN(C(=O)C2COc3ccccc3O2)CC1C (centres undefined)	-1%	0.18
O=C(NC1(c2ncon2)CCOCC1)c1cc2ccccn2c1	-4%	0.42
COc1ccc2cc3n(c2c1)C[C@@](C)(C(=O)NC1CCCC1)N(Cc1ccc(F)cc1)C3=O	73%	-1.23
Cc1cnn(CCCNC(=O)C[C@H]2COCCN2Cc2ccc(C)o2)c1	-20%	2.24
CC12CN(S(=O)(=O)c3ccc4c(c3)OCCO4)C3(C(=O)OCc4ccccc4)CC1CCC23C (centres undefined)	70%	-8.79
CCn1ccc(C(=O)N2CCCN(Cc3c(C)noc3C)CC2)n1	-3%	0.35

Compound	% Inhibition	Z score
O=C(N[C@@H]1CC[C@H]2CCOc3ccccc3C(=O)N3CCN(C4CCC(F)(F)CC4)C[C@H]3C(=O)NC[C@H]1O2)C1CCOCC1	29%	-3.41
O=S(=O)(c1cccnc1)N1CC[C@H](Oc2ccncc2Cl)C1	-6%	1.14
Cc1ccccc1Cn1cnc2c1c(=O)n(C1CCCCC1)c(=O)n2-c1ccccc1Cl	70%	-7.57
Cc1ccc(NC(=O)Cc2nnc(-c3cnccn3)o2)c(Cl)c1	-12%	1.25
O=C(N[C@H]1CCc2cc(F)c(F)c(F)c21)N1CCn2ncnc2C1	-5%	1.12
c1nc(CCNC[C@@H]2CCCN3CCCC[C@H]23)c[nH]1	-15%	2.93
O=C(NC1CCC(N2C(=O)CCC2=O)CC1)C1CC1C1CCCCC1 (centres undefined)	-7%	0.72
Cc1ccc(-c2nnc(-c3nc(NCc4ccc(F)cc4)c4ccccc4n3)o2)cc1	-11%	2.05
O=C(Nc1cccc(CNc2ncccn2)c1)c1ccco1	-4%	0.39
N#Cc1cc(OCC(F)F)nc2ccccc12	-5%	0.76
CC(C)c1nc(C(=O)Nc2[nH]nc(C3CC3)c2C#N)cs1	-25%	3.79
O=C(Nc1cccnc1)c1ccc(-c2ccc(Cl)c(Cl)c2)o1	64%	-16.5
CCC(CC)C(=O)Nc1cc(C2CC2)nn1-c1nc(-c2ccccc2)cc(=O)[nH]1	69%	-9.47
CCOC1CC(N(C)S(=O)(=O)c2cnc(C)s2)C12CCC2 (centres undefined)	-5%	0.63
Cc1ccc(Nc2ccc(N3CCNCC3)nn2)nc1	47%	-6.37
Cc1ccc(S(=O)(=O)n2cc(C)[nH]c2=O)cc1	-23%	2.15
Cn1nccc1[C@@H]1CN(C(=O)Nc2nsc3ccccc23)CCO1	-5%	0.53
c1ccc2[nH]c(C3CCN(c4nn5cnnc5c5ccccc45)CC3)nc2c1	-15%	2.33
CC[C@H]1CCCCCN1C(=O)NCCc1nnc(C)s1	-9%	1.2
O=C(CC1CCCCC1)NCC1CCN(c2cc(-c3cccnc3)n[nH]2)CC1	-17%	1.71
O=C(NC1CCCCC1)c1nn(-c2ccc(F)cc2)c2ccccc2c1=O	-15%	2.13
CCc1ccccc1S(=O)(=O)NC[C@H](C(=O)O)C(C)C	2%	-0.45
Cc1cc(C)nc(-n2nc(C)c(CCc3ccccc3)c2O)n1	32%	-3.67
CC1CN(C(=O)CN(C)c2cnccn2)CC(C)O1 (centres undefined)	-5%	0.83
c1ccc(-c2nc3c(c(N4Cc5ccccc5C4)n2)CCNC3)nc1	-4%	0.52
CCOC(=O)Nc1cc(C2CC2)nn1-c1nc2c(c(=O)[nH]1)CCCC2	4%	-0.55
